Laboratory results taken from PubChem BioAssay (EPA / NIEHS).
Active and inactive are the calls of the source. Rule for the calls: active = hit-call score of the fitted dose curve at least 0.9, where 1 is the maximum; inactive = score below 0.9.

How the values were obtained:
[1] = ATG_CRE_CIS: Attagene CIS-FACTORIAL HepG2 Assay for human cAMP Responsive Element (CRE) binding protein 3 (AID 2282926); conditions: HepG2 CRE cis-reporter, Attagene multiplexed mRNA; actives raise or lower the signal
Method in brief: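 Readout: fluorescently labelled reporter transcripts resolved by capillary electrophoresis after RT-PCR, taken 24 h post-dosing in transfected HepG2. Endogenous transcription factor activity drives each cis-element reporter; gain or loss of signal fitted relative to DMSO control.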

[2] = molecular target: CCAAT/enhancer-binding protein beta (Homo sapiens) (UniProt P17676); experiment: ATG_C_EBP_CIS: Attagene CIS-FACTORIAL HepG2 Assay for human CCAAT/Enhancer Binding Protein (C/EBP) beta (AID 2282927); conditions: HepG2 Attagene cis-factorial transcription factor reporter; actives raise or lower the signal
Chain of CCAAT/enhancer-binding protein beta (Homo sapiens) (P17676 whole entry, looked up, the tested form may be a part): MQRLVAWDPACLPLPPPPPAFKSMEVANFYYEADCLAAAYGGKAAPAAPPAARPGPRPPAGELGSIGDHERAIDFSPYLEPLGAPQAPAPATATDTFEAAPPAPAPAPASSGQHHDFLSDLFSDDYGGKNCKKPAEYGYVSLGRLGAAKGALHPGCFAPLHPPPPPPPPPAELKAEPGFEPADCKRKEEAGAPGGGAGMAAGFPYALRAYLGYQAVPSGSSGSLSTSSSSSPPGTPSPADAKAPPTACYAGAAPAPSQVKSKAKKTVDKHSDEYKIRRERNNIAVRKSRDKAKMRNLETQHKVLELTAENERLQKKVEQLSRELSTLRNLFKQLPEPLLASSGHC
Method in brief: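 Endogenous C/EBPb-driven reporter transcripts measured in transfected human HepG2 cells at 24 h via RT-PCR and capillary electrophoresis of labelled fragments. Activity fitted in both directions relative to DMSO baseline.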

[3] = ATG_CMV_CIS: Attagene CIS-FACTORIAL HepG2 Assay for human CMV (Internal Marker) (AID 2282928); conditions: HepG2 CMV promoter reporter, transcription factor profiling; actives raise or lower the signal;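 note: endpoint acts as a background internal control marker rather than a target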
Method in brief: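 Readout: fluorescent reporter cDNA fragments separated by capillary electrophoresis after RT-PCR and HpaI cut. Cells: HepG2 carrying transfected cis-promoter reporter constructs, dosed 24 h. Endpoint serves as background internal-marker control, fit bidirectionally versus DMSO.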

[4] = ATG_DR4_LXR_CIS: Attagene CIS-FACTORIAL HepG2 Assay for human Liver X Receptor (LXR), DR4 submotif (AID 2282929); conditions: HepG2 Attagene DR4 cis-reporter, mRNA transcription; actives raise or lower the signal
Method in brief: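 Total RNA from 24 h-treated, MRTU-transfected HepG2 cells underwent reverse transcription, PCR, fluorescent primer extension and restriction digestion before capillary electrophoresis. Both increases and decreases in reporter signal were fitted against DMSO.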

[5] = molecular target: Aryl hydrocarbon receptor (Homo sapiens) (UniProt P35869); experiment: ATG_Ahr_CIS: Attagene CIS-FACTORIAL HepG2 Assay for human Aryl Hydrocarbon Receptor (Ahr) (AID 2282930); conditions: HepG2 AhR cis-factorial reporter transcription; actives raise or lower the signal
Chain of Aryl hydrocarbon receptor (Homo sapiens) (P35869 whole entry, looked up): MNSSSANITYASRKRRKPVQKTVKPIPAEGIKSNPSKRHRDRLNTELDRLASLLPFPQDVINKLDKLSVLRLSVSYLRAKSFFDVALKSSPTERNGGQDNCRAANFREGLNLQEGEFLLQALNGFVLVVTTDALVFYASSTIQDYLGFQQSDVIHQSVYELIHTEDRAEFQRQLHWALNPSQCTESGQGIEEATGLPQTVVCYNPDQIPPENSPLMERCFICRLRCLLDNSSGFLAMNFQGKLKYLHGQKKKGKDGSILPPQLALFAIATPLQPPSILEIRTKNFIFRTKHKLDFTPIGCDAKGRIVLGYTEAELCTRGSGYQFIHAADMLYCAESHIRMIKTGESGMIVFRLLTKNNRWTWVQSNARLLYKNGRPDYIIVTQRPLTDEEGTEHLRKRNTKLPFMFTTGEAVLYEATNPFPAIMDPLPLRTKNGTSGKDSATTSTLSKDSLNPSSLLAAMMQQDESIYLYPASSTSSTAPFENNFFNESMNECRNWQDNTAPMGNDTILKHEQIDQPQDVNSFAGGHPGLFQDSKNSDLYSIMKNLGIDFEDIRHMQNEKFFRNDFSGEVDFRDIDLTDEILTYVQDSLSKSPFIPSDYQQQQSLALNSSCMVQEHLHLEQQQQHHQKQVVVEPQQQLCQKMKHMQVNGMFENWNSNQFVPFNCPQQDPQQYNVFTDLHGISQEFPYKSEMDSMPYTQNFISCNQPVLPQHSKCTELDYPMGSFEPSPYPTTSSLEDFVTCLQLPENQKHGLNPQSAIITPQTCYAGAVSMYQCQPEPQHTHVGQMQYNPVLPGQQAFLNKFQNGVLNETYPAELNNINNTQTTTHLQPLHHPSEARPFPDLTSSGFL
Method in brief: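 Reporter mRNA levels, quantified by RT-PCR and fluorescent capillary electrophoresis, reflect endogenous AhR transcriptional activity in HepG2 cells carrying transfected cis-promoter reporter constructs. Readout at 24 h post-dose; gain or loss fitted against DMSO baseline.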

[6] = ATG_AP_1_CIS: Attagene CIS-FACTORIAL HepG2 Assay for human Activator Protein 1 (AP-1) (AID 2282931); conditions: HepG2 Attagene cis-factorial AP-1 reporter mRNA; actives raise or lower the signal
Method in brief: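 HepG2, transient cis-reporter transfection; 24 h; readout RT-PCR/CE fluorescence; DMSO baseline, gain and loss fitted.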

[7] = ATG_AP_2_CIS: Attagene CIS-FACTORIAL HepG2 Assay for human Activator Protein 2 (AP-2) (AID 2282932); conditions: HepG2 AP-2 cis-reporter, Attagene transcription factor profiling; actives raise or lower the signal
Method in brief: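 Endogenous transcription factor activity is reported through transfected multiplex reporter constructs in HepG2, after 24 h of compound exposure. Transcripts were quantified by RT-PCR and capillary electrophoresis of fluorescent fragments. Bidirectional fit against DMSO.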

[8] = ATG_BRE_CIS: Attagene CIS-FACTORIAL HepG2 Assay for human Bone Morphogenetic Protein (BMP) Response Element (BRE) (AID 2282933); conditions: HepG2 BMP response element reporter, Attagene transcription factor profiling; actives raise or lower the signal
Method in brief: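 HepG2 cells transiently transfected with CIS reporter units (endogenous TF activity, BMP response element), dosed 24 h. Reporter mRNA quantified by RT-PCR, fluorescent labelling and capillary electrophoresis; bidirectional fit vs DMSO baseline.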

[9] = molecular target: Retinoic acid receptor alpha (Homo sapiens) (UniProt P10276); experiment: ATG_DR5_RAR_CIS: Attagene CIS-FACTORIAL HepG2 Assay for human Retinoic Acid Receptor Alpha (RARE), DR5 submotif (AID 2282934); conditions: HepG2 Attagene cis-factorial RARE DR5 reporter, mRNA; actives raise or lower the signal;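 for AC50: reporter responds to endogenous RAR alpha beta and gamma in HepG2 not RARA alone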
Chain of Retinoic acid receptor alpha (Homo sapiens) (P10276 whole entry, looked up): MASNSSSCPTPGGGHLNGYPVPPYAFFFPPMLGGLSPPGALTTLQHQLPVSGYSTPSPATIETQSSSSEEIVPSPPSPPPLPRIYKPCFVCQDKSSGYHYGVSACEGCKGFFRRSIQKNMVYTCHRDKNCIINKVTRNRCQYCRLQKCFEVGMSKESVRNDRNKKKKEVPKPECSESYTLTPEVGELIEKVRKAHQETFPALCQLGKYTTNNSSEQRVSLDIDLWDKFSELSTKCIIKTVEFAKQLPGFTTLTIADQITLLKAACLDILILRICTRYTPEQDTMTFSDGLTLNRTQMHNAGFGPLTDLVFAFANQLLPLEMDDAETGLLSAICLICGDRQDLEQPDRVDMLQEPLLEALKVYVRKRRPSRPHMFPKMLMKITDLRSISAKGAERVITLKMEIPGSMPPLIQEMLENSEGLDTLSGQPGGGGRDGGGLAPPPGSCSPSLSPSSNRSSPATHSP
Method in brief: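 Reporter transcripts from a DR5-regulated unit, measured via RT-PCR plus capillary electrophoresis, reflect endogenous RAR activity in transiently transfected human HepG2 liver cells. Exposure lasted 24 h; gain or loss of signal scored against DMSO.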

[10] = molecular target: Transcription factor E2F1 (Homo sapiens) (UniProt Q01094); experiment: ATG_E2F_CIS: Attagene CIS-FACTORIAL HepG2 Assay for human E2F Transcription Factor 1 (AID 2282935); conditions: HepG2 Attagene cis-reporter, E2F reporter RNA transcripts; actives raise or lower the signal
Chain of Transcription factor E2F1 (Homo sapiens) (Q01094 whole entry, looked up): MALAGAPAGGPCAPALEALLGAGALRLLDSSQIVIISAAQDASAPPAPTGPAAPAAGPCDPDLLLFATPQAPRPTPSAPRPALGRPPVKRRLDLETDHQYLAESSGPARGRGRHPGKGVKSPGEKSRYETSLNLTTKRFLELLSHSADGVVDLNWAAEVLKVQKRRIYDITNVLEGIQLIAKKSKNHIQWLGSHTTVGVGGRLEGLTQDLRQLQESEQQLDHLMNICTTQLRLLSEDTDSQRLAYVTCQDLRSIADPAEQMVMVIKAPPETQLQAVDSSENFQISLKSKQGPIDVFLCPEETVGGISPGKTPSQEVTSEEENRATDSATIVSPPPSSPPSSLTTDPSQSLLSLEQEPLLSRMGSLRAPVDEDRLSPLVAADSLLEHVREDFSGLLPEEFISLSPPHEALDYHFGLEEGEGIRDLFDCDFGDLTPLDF
Method in brief: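 Gain or loss of reporter transcript, fitted against DMSO, reflects E2F1-driven transcription. Transiently transfected HepG2 dosed 24 h before RNA isolation. Quantified by fluorescent RT-PCR products separated by capillary electrophoresis.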

[11] = ATG_E_Box_CIS: Attagene CIS-FACTORIAL HepG2 Assay for human Enhancer Box (E-box) (AID 2282936); conditions: HepG2 E-box cis-reporter transcription, actives raise or lower the signal
Method in brief: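 E-box-driven reporter transcripts measured in transiently transfected HepG2 after 24 h exposure: RNA reverse-transcribed, PCR-amplified, fluorescently labelled, digested and resolved by capillary electrophoresis. Gain or loss relative to DMSO.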

[12] = ATG_M_61_CIS: Attagene CIS-FACTORIAL HepG2 Assay for M61 Transcription Factor (Internal Marker) (AID 2282937); conditions: HepG2 Attagene CIS-FACTORIAL M61 internal marker reporter; actives raise or lower the signal
Method in brief: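 Transfect HepG2 with MRTUs; dose 24 h; isolate RNA; reverse-transcribe with DNase I treatment; PCR-amplify, FAM-label and cut with HpaI for 2 h at 37 C; resolve by CE. Bidirectional fitting against DMSO.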

[13] = ATG_EGR_CIS: Attagene CIS-FACTORIAL HepG2 Assay for human Early Growth Response 1 (EGR1) (AID 2282938); conditions: HepG2 Attagene CIS-FACTORIAL EGR reporter mRNA; actives raise or lower the signal
Method in brief: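 After a 24 h treatment of transiently transfected HepG2 cells, total RNA was reverse-transcribed and reporter sequences PCR-amplified, labelled and run on capillary electrophoresis. Reporters sit under cis-regulatory promoters sensing endogenous factors.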

[14] = ATG_M_19_CIS: Attagene CIS-FACTORIAL HepG2 Assay for M19 Transcription Factor (Internal Marker) (AID 2282939); conditions: HepG2 Attagene CIS-FACTORIAL M19 internal marker reporter; actives raise or lower the signal
Method in brief: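 HepG2 cells transiently transfected with cis-regulated multiplexed reporter units, dosed 24 h. Reporter mRNA quantified by RT-PCR and capillary electrophoresis; internal background marker fitted bidirectionally versus DMSO.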

[15] = ATG_ERE_CIS: Attagene CIS-FACTORIAL HepG2 Assay for Estrogen Response Element (ERE) (AID 2282940); conditions: HepG2 ERE cis-reporter, Attagene RNA transcript; actives raise or lower the signal
Method in brief: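 HepG2 cells transiently transfected with multiplexed cis-element reporter units, measuring endogenous transcription factor activity; ERE reporter mRNA quantified after 24 h exposure by RT-PCR, fluorescent labelling, HpaI digestion and capillary electrophoresis. Bidirectional change versus DMSO.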

[16] = ATG_Ets_CIS: Attagene CIS-FACTORIAL HepG2 Assay for human Erythroblast Transformation Specific (ETS) (AID 2282941); conditions: HepG2 ETS cis-reporter transcription, actives raise or lower the signal
Method in brief: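 RT-PCR/capillary electrophoresis fluorescence read-out of reporter mRNA; HepG2 transient multi-reporter transfection; 24 h compound exposure; gain or loss of signal fitted bidirectionally relative to DMSO.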

[17] = molecular target: Hepatocyte nuclear factor 3-beta (Homo sapiens) (UniProt Q9Y261); experiment: ATG_FoxA2_CIS: Attagene CIS-FACTORIAL HepG2 Assay for human Forkhead box A2 (FOXA2) (AID 2282942); conditions: HepG2 cis-reporter transcription factor activity, 24 h; actives raise or lower the signal
Chain of Hepatocyte nuclear factor 3-beta (Homo sapiens) (Q9Y261 whole entry, looked up): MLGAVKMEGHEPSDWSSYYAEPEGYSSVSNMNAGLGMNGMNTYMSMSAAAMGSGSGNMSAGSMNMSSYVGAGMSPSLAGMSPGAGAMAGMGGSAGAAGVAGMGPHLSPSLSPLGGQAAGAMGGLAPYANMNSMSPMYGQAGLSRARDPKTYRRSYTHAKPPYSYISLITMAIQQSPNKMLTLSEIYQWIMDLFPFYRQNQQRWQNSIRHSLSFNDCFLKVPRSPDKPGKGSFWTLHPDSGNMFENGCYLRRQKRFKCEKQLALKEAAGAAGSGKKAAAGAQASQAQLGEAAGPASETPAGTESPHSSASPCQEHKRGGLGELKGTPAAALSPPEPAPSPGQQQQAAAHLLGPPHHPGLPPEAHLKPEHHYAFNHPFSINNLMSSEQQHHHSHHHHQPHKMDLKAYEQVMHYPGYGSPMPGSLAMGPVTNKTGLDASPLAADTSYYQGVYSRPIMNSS
Method in brief: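 24 h dosing of HepG2 bearing cis-reporter constructs; mRNA readout by RT-PCR/CE fluorescence; bidirectional fit, DMSO baseline.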

[18] = ATG_FoxO_CIS: Attagene CIS-FACTORIAL HepG2 Assay for human Forkhead box O (FoxO) (AID 2282943); conditions: HepG2 Attagene cis-reporter, FoxO element, mRNA; actives raise or lower the signal
Method in brief: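 Endogenous transcription factor activity read from multiplexed cis-promoter reporter transcripts in transiently transfected HepG2, 24 h after dosing. Reporter RNA measured via RT-PCR plus capillary electrophoresis of FAM-labeled products; gain or loss relative to DMSO.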

[19] = ATG_GATA_CIS: Attagene CIS-FACTORIAL HepG2 Assay for human GATA Binding Protein (AID 2282944); conditions: HepG2 GATA cis-element reporter, Attagene multiplex mRNA; actives raise or lower the signal
Method in brief: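 HepG2 cells transiently transfected with multiplexed cis-element reporter units measure endogenous GATA activity; after 24 h compound exposure, reporter mRNA quantified by RT-PCR and capillary electrophoresis. Changes fitted in both directions vs DMSO.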

Measured: AC50

CC(=O)Oc1c(C)c(C)c2c(c1C)CC[C@@](C)(CCC[C@H](C)CCC[C@H](C)CCCC(C)C)O2
inactive: all assays above

O=C(O)C1=NN(c2ccc(S(=O)(=O)O)cc2)C(=O)C1
inactive: all assays above

ClCCOCCOCCCl
inactive: all assays above

N#CCCCC(C#N)CCC#N (stereo not given)
not listed: [19]
inactive: all other assays above

CCCCCCCCCCCCS
active: [2] 24.2 µM | [4] 33.4 µM | [6] 48.8 µM | [9] 9.11 µM
inactive: all other assays above

CCCCN(CCCC)CCCCCCN(CCCC)CCCC
not listed: [15]
inactive: all other assays above

CCCCCCCOC(C)=O
not listed: [15] | [16]
inactive: all other assays above

CCCCCCCCCO
not listed: [11]
inactive: all other assays above

Nc1cc([N+](=O)[O-])ccc1C(=O)O
active: [5] 20.3 µM
not listed: [15]
inactive: all other assays above

CCCO
inactive: all assays above

NC(=O)NC(N)=O
not listed: [19]
inactive: all other assays above

CC(CO)c1ccccc1 (stereo not given)
not listed: [9]
inactive: all other assays above

CC(=O)CCC=C(C)CCC=C(C)C
not listed: [9]
inactive: all other assays above

CC/C=C\CCCCO
not listed: [9]
inactive: all other assays above

CCCCOCCOCCO
not listed: [11] | [16]
inactive: all other assays above

O=Cc1ccccc1O
active: [5] 48.5 µM
not listed: [11] | [12] | [15]
inactive: all other assays above

Cc1cccc(C)c1
not listed: [9]
inactive: all other assays above

COc1ccc(N)c(C)c1
active: [6] 70 µM | [8] 151 µM | [15] 25.5 µM
not listed: [9]
inactive: all other assays above

C1COCO1
not listed: [9]
inactive: all other assays above

CC1=CC(C)C(C=O)C(C)C1 (stereo not given) (tested in a mixture with another compound)
not listed: [9]
inactive: all other assays above

C=CCCCCCCCCC(=O)OCC
not listed: [9]
inactive: all other assays above

CC1=CCC(C(C)C)=CC1
not listed: [9]
inactive: all other assays above

S=c1[nH][nH]c(=S)s1
not listed: [9]
inactive: all other assays above

CC(CO)(CO)[N+](=O)[O-]
not listed: [9]
inactive: all other assays above

CCCO[Si](OCCC)(OCCC)OCCC
active: [10] 100 µM
not listed: [9]
inactive: all other assays above

CC(C)(C)c1cccc(O)c1
not listed: [11] | [16]
inactive: all other assays above

O=C(O)c1ccc(C(=O)O)c(C(=O)O)c1
not listed: [11]
inactive: all other assays above

O=C(O)c1ccco1
not listed: [9]
inactive: all other assays above

CCCCCCC(C)O (stereo not given)
not listed: [9]
inactive: all other assays above

C=CCOCC(O)CO (stereo not given)
active: [2] 100 µM | [10] 149 µM | [19] 164 µM
not listed: [9]
inactive: all other assays above
